# Data reported in the supplement of paper PMC4466140.
# Legend:
# Assay in all cases: SPOT peptide array binding signal intensity (averaged, normalized) (arbitrary units (background-subtracted, floor 0; scale differs between SH3 domains)); higher = stronger binding of the SH3 domain to the peptide
# AgAbp1 = target: AgAbp1
# Experimental: (§1)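 GST-tagged SH3 domains from S. cerevisiae (Sc), A. gossypii (Ag), C. albicans (Ca) and S. pombe (Sp) were incubated at 10 ug/ml overnight at 4 C on cellulose SPOT membranes carrying 292 synthetic 15-mer peptides mined from the S. cerevisiae proteome (cysteines replaced by serines). Binding was detected with anti-GST antibody, HRP secondary and chemiluminescence, quantified with Genespotter, and reported as normalized spot intensities averaged over biological replicates.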
# AgBbc1 = target: AgBbc1
# Experimental: as §1
# AgBem1-D1 = target: AgBem1-D1
# Experimental: as §1
# AgBzz1-D1 = target: AgBzz1-D1
# Experimental: as §1
# AgBzz1-D2 = target: AgBzz1-D2
# Experimental: as §1
# AgCyk3 = target: AgCyk3
# Experimental: as §1
# AgFus1 = target: AgFus1
# Experimental: as §1
# AgHof1 = target: AgHof1
# Experimental: as §1
# AgHse1 = target: AgHse1
# Experimental: as §1
# AgLsb1 = target: AgLsb1
# Experimental: as §1
# AgLsb4 = target: AgLsb4
# Experimental: as §1
# AgMyo5 = target: AgMyo5
# Experimental: as §1
# AgNbp2 = target: AgNbp2
# Experimental: as §1
# AgRvs167 = target: AgRvs167
# Experimental: as §1
# AgSho1 = target: AgSho1
# Experimental: as §1
# AgSla1-D1-D2 = target: AgSla1-D1-D2
# Experimental: as §1
# AgSla1-D3 = target: AgSla1-D3
# Experimental: as §1
# CaAbp1-D1 = target: CaAbp1-D1
# Experimental: as §1
# CaAbp1-D2 = target: CaAbp1-D2
# Experimental: as §1
# CaBbc1 = target: CaBbc1
# Experimental: as §1
# CaBem1-D1 = target: CaBem1-D1
# Experimental: as §1
# CaBzz1-D1 = target: CaBzz1-D1
# Experimental: as §1
# CaBzz1-D2 = target: CaBzz1-D2
# Experimental: as §1
# CaCyk3 = target: CaCyk3
# Experimental: as §1
# CaFus1 = target: CaFus1
# Experimental: as §1
# CaHof1 = target: CaHof1
# Experimental: as §1
# CaHse1 = target: CaHse1
# Experimental: as §1
# CaLsb1 = target: CaLsb1
# Experimental: as §1
# CaLsb4 = target: CaLsb4
# Experimental: as §1
# CaMyo5 = target: CaMyo5
# Experimental: as §1
# CaNbp2 = target: CaNbp2
# Experimental: as §1
# CaRvs167 = target: CaRvs167
# Experimental: as §1
# CaRvs167-3 = target: CaRvs167-3
# Experimental: as §1
# CaSho1 = target: CaSho1
# Experimental: as §1
# CaSla1-D1-D2 = target: CaSla1-D1-D2
# Experimental: as §1
# CaSla1-D3 = target: CaSla1-D3
# Experimental: as §1
# ScAbp1 = target: ScAbp1
# Experimental: as §1
# ScBbc1 = target: ScBbc1
# Experimental: as §1
# ScBem1-D1 = target: ScBem1-D1
# Experimental: as §1
# ScBzz1-D1 = target: ScBzz1-D1
# Experimental: as §1
# ScBzz1-D2 = target: ScBzz1-D2
# Experimental: as §1
# ScCyk3 = target: ScCyk3
# Experimental: as §1
# ScFus1 = target: ScFus1
# Experimental: as §1
# ScHof1 = target: ScHof1
# Experimental: as §1
# ScHse1 = target: ScHse1
# Experimental: as §1
# ScLsb1 = target: ScLsb1
# Experimental: as §1
# ScLsb2 = target: ScLsb2
# Experimental: as §1
# ScLsb3 = target: ScLsb3
# Experimental: as §1
# ScLsb4 = target: ScLsb4
# Experimental: as §1
# ScMyo3 = target: ScMyo3
# Experimental: as §1
# ScMyo5 = target: ScMyo5
# Experimental: as §1
# ScNbp2 = target: ScNbp2
# Experimental: as §1
# ScPex13 = target: ScPex13
# Experimental: as §1
# ScRvs167 = target: ScRvs167
# Experimental: as §1
# ScSho1 = target: ScSho1
# Experimental: as §1
# ScSla1-D1-D2 = target: ScSla1-D1-D2
# Experimental: as §1
# ScSla1-D3 = target: ScSla1-D3
# Experimental: as §1
# SpAbp1-D1 = target: SpAbp1-D1
# Experimental: as §1
# SpBbc1 = target: SpBbc1
# Experimental: as §1
# SpBzz1-D1 = target: SpBzz1-D1
# Experimental: as §1
# SpBzz1-D2 = target: SpBzz1-D2
# Experimental: as §1
# SpCyk3 = target: SpCyk3
# Experimental: as §1
# SpHof1 = target: SpHof1
# Experimental: as §1
# SpHof1-2 = target: SpHof1-2
# Experimental: as §1
# SpHof1-3 = target: SpHof1-3
# Experimental: as §1
# SpHse1 = target: SpHse1
# Experimental: as §1
# SpLsb1 = target: SpLsb1
# Experimental: as §1
# SpLsb4 = target: SpLsb4
# Experimental: as §1
# SpMyo1 = target: SpMyo1
# Experimental: as §1
# SpNbp2 = target: SpNbp2
# Experimental: as §1
# SpPex13 = target: SpPex13
# Experimental: as §1
# SpRvs167 = target: SpRvs167
# Experimental: as §1
# SpSla1-D1-D2 = target: SpSla1-D1-D2
# Experimental: as §1
# SpSla1-D3 = target: SpSla1-D3
# Experimental: as §1
binder,measurement,setting,value
KIRRSSLMIPNPQQF,SPOT peptide array binding signal intensity,AgAbp1,26.5
same,SPOT peptide array binding signal intensity,AgBbc1,56.5
same,SPOT peptide array binding signal intensity,AgBem1-D1,234
same,SPOT peptide array binding signal intensity,AgBzz1-D1,18.5
same,SPOT peptide array binding signal intensity,AgBzz1-D2,39
same,SPOT peptide array binding signal intensity,AgCyk3,≤ 0
same,SPOT peptide array binding signal intensity,AgFus1,88
same,SPOT peptide array binding signal intensity,AgHof1,56.8
same,SPOT peptide array binding signal intensity,AgHse1,138
same,SPOT peptide array binding signal intensity,AgLsb1,86.5
same,SPOT peptide array binding signal intensity,AgLsb4,14
same,SPOT peptide array binding signal intensity,AgMyo5,2
same,SPOT peptide array binding signal intensity,AgNbp2,15
same,SPOT peptide array binding signal intensity,AgRvs167,1.67
same,SPOT peptide array binding signal intensity,AgSho1,15.5
same,SPOT peptide array binding signal intensity,AgSla1-D1-D2,186
same,SPOT peptide array binding signal intensity,AgSla1-D3,3.5
same,SPOT peptide array binding signal intensity,CaAbp1-D1,316
same,SPOT peptide array binding signal intensity,CaAbp1-D2,153
same,SPOT peptide array binding signal intensity,CaBbc1,214
same,SPOT peptide array binding signal intensity,CaBem1-D1,65.5
same,SPOT peptide array binding signal intensity,CaBzz1-D1,195
same,SPOT peptide array binding signal intensity,CaBzz1-D2,206
same,SPOT peptide array binding signal intensity,CaCyk3,11
same,SPOT peptide array binding signal intensity,CaFus1,383
same,SPOT peptide array binding signal intensity,CaHof1,1
same,SPOT peptide array binding signal intensity,CaHse1,12.5
same,SPOT peptide array binding signal intensity,CaLsb1,4
same,SPOT peptide array binding signal intensity,CaLsb4,72.5
same,SPOT peptide array binding signal intensity,CaMyo5,20.5
same,SPOT peptide array binding signal intensity,CaNbp2,129
same,SPOT peptide array binding signal intensity,CaRvs167,42.3
same,SPOT peptide array binding signal intensity,CaRvs167-3,7.5
same,SPOT peptide array binding signal intensity,CaSho1,84.5
same,SPOT peptide array binding signal intensity,CaSla1-D1-D2,532
same,SPOT peptide array binding signal intensity,CaSla1-D3,352
same,SPOT peptide array binding signal intensity,ScAbp1,42
same,SPOT peptide array binding signal intensity,ScBbc1,22.2
same,SPOT peptide array binding signal intensity,ScBem1-D1,136
same,SPOT peptide array binding signal intensity,ScBzz1-D1,40
same,SPOT peptide array binding signal intensity,ScBzz1-D2,32
same,SPOT peptide array binding signal intensity,ScCyk3,24
same,SPOT peptide array binding signal intensity,ScFus1,68
same,SPOT peptide array binding signal intensity,ScHof1,≤ 0
same,SPOT peptide array binding signal intensity,ScHse1,388
same,SPOT peptide array binding signal intensity,ScLsb1,20.5
same,SPOT peptide array binding signal intensity,ScLsb2,1.5
same,SPOT peptide array binding signal intensity,ScLsb3,15.5
same,SPOT peptide array binding signal intensity,ScLsb4,≤ 0
same,SPOT peptide array binding signal intensity,ScMyo3,5
same,SPOT peptide array binding signal intensity,ScMyo5,7
same,SPOT peptide array binding signal intensity,ScNbp2,126
same,SPOT peptide array binding signal intensity,ScPex13,46
same,SPOT peptide array binding signal intensity,ScRvs167,40.2
same,SPOT peptide array binding signal intensity,ScSho1,304
same,SPOT peptide array binding signal intensity,ScSla1-D1-D2,526
same,SPOT peptide array binding signal intensity,ScSla1-D3,337
same,SPOT peptide array binding signal intensity,SpAbp1-D1,95
same,SPOT peptide array binding signal intensity,SpBbc1,3.5
same,SPOT peptide array binding signal intensity,SpBzz1-D1,311
same,SPOT peptide array binding signal intensity,SpBzz1-D2,≤ 0
same,SPOT peptide array binding signal intensity,SpCyk3,6
same,SPOT peptide array binding signal intensity,SpHof1,94.5
same,SPOT peptide array binding signal intensity,SpHof1-2,24
same,SPOT peptide array binding signal intensity,SpHof1-3,241
same,SPOT peptide array binding signal intensity,SpHse1,184
same,SPOT peptide array binding signal intensity,SpLsb1,5.5
same,SPOT peptide array binding signal intensity,SpLsb4,144
same,SPOT peptide array binding signal intensity,SpMyo1,9.5
same,SPOT peptide array binding signal intensity,SpNbp2,33
same,SPOT peptide array binding signal intensity,SpPex13,162
same,SPOT peptide array binding signal intensity,SpRvs167,17.3
same,SPOT peptide array binding signal intensity,SpSla1-D1-D2,8
same,SPOT peptide array binding signal intensity,SpSla1-D3,68
QRIRKIPGIPLMSVG,SPOT peptide array binding signal intensity,AgAbp1,26
same,SPOT peptide array binding signal intensity,AgBbc1,184
same,SPOT peptide array binding signal intensity,AgBem1-D1,63.5
same,SPOT peptide array binding signal intensity,AgBzz1-D1,19.5
same,SPOT peptide array binding signal intensity,AgBzz1-D2,34
same,SPOT peptide array binding signal intensity,AgCyk3,1
same,SPOT peptide array binding signal intensity,AgFus1,296
same,SPOT peptide array binding signal intensity,AgHof1,29.2
same,SPOT peptide array binding signal intensity,AgHse1,194
same,SPOT peptide array binding signal intensity,AgLsb1,13.8
same,SPOT peptide array binding signal intensity,AgLsb4,258
same,SPOT peptide array binding signal intensity,AgMyo5,≤ 0
same,SPOT peptide array binding signal intensity,AgNbp2,486
same,SPOT peptide array binding signal intensity,AgRvs167,54.8
same,SPOT peptide array binding signal intensity,AgSho1,104
same,SPOT peptide array binding signal intensity,AgSla1-D1-D2,40.5
same,SPOT peptide array binding signal intensity,AgSla1-D3,11.5
same,SPOT peptide array binding signal intensity,CaAbp1-D1,253
same,SPOT peptide array binding signal intensity,CaAbp1-D2,358
same,SPOT peptide array binding signal intensity,CaBbc1,226
same,SPOT peptide array binding signal intensity,CaBem1-D1,34.5
same,SPOT peptide array binding signal intensity,CaBzz1-D1,162
same,SPOT peptide array binding signal intensity,CaBzz1-D2,106
same,SPOT peptide array binding signal intensity,CaCyk3,49.5
same,SPOT peptide array binding signal intensity,CaFus1,707
same,SPOT peptide array binding signal intensity,CaHof1,0.25
same,SPOT peptide array binding signal intensity,CaHse1,94.2
same,SPOT peptide array binding signal intensity,CaLsb1,1.25
same,SPOT peptide array binding signal intensity,CaLsb4,2460
same,SPOT peptide array binding signal intensity,CaMyo5,1.5
